# Compound activity (PubChem)
# Rows were chosen to be rich in hits. Some 8.9% of all compounds tested hit in one or more screens of this group.
# HPGD block = qHTS Assay for Inhibitors of HPGD (15-Hydroxyprostaglandin Dehydrogenase); 150,000 tested, 4.3% active; purified HPGD, NADH fluorescence kinetic, PGE2 substrate; Potency, µM, without a hit: at the top dose activity change, negative = inhibition, most hits filed as inhibitors; AID 894, 2007; 15-hydroxyprostaglandin dehydrogenase [NAD(+)] (Homo sapiens), P15428; active = well fitted inhibition curve with a large enough effect, not every such curve was filed as active; inconclusive = small, poorly fitted or top-dose-only effect, or another doubt; inactive = no such curve, though single readings can be large or run the other way; also: potency is read from the fitted curve at half-maximal effect
#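 NADH formation kinetics: reaction with 30 uM PGE2 and 1 mM NAD+ (final), 20 nM enzyme, Tris-HCl pH 8 with Tween 20, after 15 min compound preincubation at room temperature. Fluorescence change, last versus first of five reads.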
# ALOX12 inhib = qHTS Assay for Inhibitors of 12-hLO (12-human lipoxygenase); 150,000 tested, 0.12% active; AID 1452, 2008; Potency, µM (titrated, usually from 57.1 µM), without a hit: top-dose activity change, negative = inhibition, hits mostly inhibitors; Polyunsaturated fatty acid lipoxygenase ALOX12 (Homo sapiens), P18054; purified 12-hLO, xylenol orange hydroperoxide absorbance; also: potency is read from the fitted curve at half-maximal effect; nearly all actives have a fitted effect of over 55% in size
#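 Purified human 12hLO (150 nM final) was preincubated with compounds for 15 min at room temperature in 25 mM Hepes pH 7.0, 0.01% Triton X-100, then reacted with 40 uM arachidonic acid for 30 min. Hydroperoxide was detected with ferrous iron/xylenol orange.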
# IMPase Li inh = qHTS Assay for Identifying the Cell-Membrane Permeable IMPase Inhibitors: Potentiation with Lithium; Potency, µM (highest dose often 59.4 µM), inactives show at the top dose activity, negative = IMPase inhibition, usual class: inhibitors; 210,000 tested, 0.35% active; AID 1457, 2008; CHO-M1 cells, IP1 TR-FRET (IP-One), carbachol + lithium;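 also: IP1 builds up when IMPase is blocked and the TR-FRET signal falls; potency is read from the fitted curve at half-maximal effect; plate controls were basal vehicle for no effect and high inhibitor control for full effect; nearly all actives have a fitted effect of over 50% in size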
#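 Test compounds were applied to CHO-M1 cells previously cultured for 16–30 h at 2000 per well. A small lithium amount accompanied them; after 30 min at 37C, IP1 was quantified by TR-FRET.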
# IMPase cell inh = qHTS Assay for Identifying the Cell-Membrane Permeable IMPase Inhibitors | CHO-M1 cells, IP1 accumulation, HTRF TR-FRET ratio | inhibition (IP1 accumulation), % at 46.1 µM | AID 901, 2007 | 120,000 tested, under 10 active; active = well fitted curve in the direction sought with a large enough effect in the signal ratio, not every such curve was filed as active; inconclusive = small, poorly fitted or top-dose-only effect, or a change in a side signal; inactive = no such curve, though single readings can be large or run the other way; the % refers to the signal ratio;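 also: cells stimulated with carbachol in lithium chloride buffer; plate controls were DMSO basal wells for no effect and reference inhibitor wells for full effect; higher means more IMPase inhibition seen as more IP1 and lower FRET ratio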
#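 Measured: the HTRF emission ratio (665/620 nm) plus the 620 nm donor channel, each fitted to the Hill equation to give AC50. Cells were CHO-M1 given compounds up to 46 uM and a 30 min carbachol stimulation at 37C.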
# ALDH1A1 inh = qHTS Assay for Inhibitors of Aldehyde Dehydrogenase 1 (ALDH1A1). Aldehyde dehydrogenase 1A1 (Homo sapiens), P00352. Purified ALDH1A1, NADH fluorescence, propionaldehyde substrate. Potency, µM (top dose mostly 75.3 µM), for inactives: top-dose activity, negative = inhibition, hits mostly inhibitors. 220,000 tested, 7.3% active; active = well fitted inhibition curve with a large enough effect, not every such curve was filed as active; inconclusive = small, poorly fitted or top-dose-only effect, or another doubt; inactive = no such curve, though single readings can be large or run the other way;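 also: potency is read from the fitted curve at half-maximal effect; plate controls were no enzyme wells and a reference inhibitor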
# Target sequence (P00352 whole entry, looked up): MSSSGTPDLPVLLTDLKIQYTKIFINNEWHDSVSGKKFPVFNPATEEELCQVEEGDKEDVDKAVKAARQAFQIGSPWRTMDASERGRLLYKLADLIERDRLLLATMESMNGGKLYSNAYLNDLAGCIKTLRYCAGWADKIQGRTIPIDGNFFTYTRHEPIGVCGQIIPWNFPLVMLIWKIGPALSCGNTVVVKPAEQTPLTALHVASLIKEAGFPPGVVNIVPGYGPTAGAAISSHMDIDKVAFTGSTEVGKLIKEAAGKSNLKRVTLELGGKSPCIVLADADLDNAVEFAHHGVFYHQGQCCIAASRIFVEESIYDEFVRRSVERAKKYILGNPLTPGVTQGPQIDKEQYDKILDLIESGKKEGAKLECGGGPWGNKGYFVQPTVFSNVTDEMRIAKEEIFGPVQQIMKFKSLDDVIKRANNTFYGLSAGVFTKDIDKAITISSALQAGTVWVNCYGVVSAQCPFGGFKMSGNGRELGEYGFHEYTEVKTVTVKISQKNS
# NPSR antag = qHTS Assay for Antagonists of the Neuropeptide S Receptor: cAMP Signal Transduction; Q6W5P4; CHO-NPSR cells, cAMP TR-FRET, antagonist mode; Potency, µM (series often up to 38.3 µM), inactives show at the highest dose activity change, negative = inhibition, most hits filed as inhibitors; 220,000 tested, 1% active; AID 1461, 2008; also: potency is read from the fitted curve at half-maximal effect; nearly all actives have a fitted effect of over 50% in size
# * hit, by the source's call; ? = inconclusive; · = no result shown; [ ] = dose if it differs, or a comment. Unless noted, calls follow the shape of the dose curve; as a rule, active = well fitted curve in the direction sought with a large enough effect; inconclusive = small, poorly fitted or top-dose-only effect, or another doubt; inactive = no such curve, though single readings can be large; an effect the other way counts as inactive or inconclusive. Unless noted, % is scaled to controls: 0 for no effect and ±100 for the full control effect.
SMILES,HPGD block,ALOX12 inhib,IMPase Li inh,IMPase cell inh,ALDH1A1 inh,NPSR antag
CC(=O)C1=C(C)Nc2ncnn2C1c1ccccc1Cl (centres undefined),·,-3.4%,·,?,25.1µM*,-6.1%[46.1 µM]
CCOC(=O)C1=C(Cc2ccc(C)cc2)C(=O)c2ccccc2C1=O,12.6µM*,?,43.2%[38.3 µM],2.4,?,10µM*
O=[N+]([O-])c1ccc(N2N=C(c3ccco3)CC2c2ccccc2)cc1 (centres undefined),-18.6%,-9.5%,20.8%[38.3 µM],9.8,10µM*,-10.9%[46.1 µM]
O=[N+]([O-])c1ccc(Sc2ccccc2)nc1,-5.5%,-1.6%,1.0%,·,-7.8%,9.7%
O=C(O)c1ccc(NC(=S)NC(=O)c2cccc(COc3ccccc3)c2)cc1,·,·,12.3%,·,3.55µM*,51.9%
Cc1c(-n2c(O)c(C3=c4ccccc4=NC3=O)sc2=S)c(=O)n(-c2ccccc2)n1C,·,·,21.1%,·,7.94µM*,-2.5%
Cc1ccc(C)n1-c1ccc(C(=O)Nc2ccccc2)cc1,15.8µM*,0.3%,4.5%,·,28.2µM*,-3.5%
CO/N=C/c1ccc(N2CCOCC2)c([N+](=O)[O-])c1,·,·,-2.4%,·,?,7.5%
O=C(Cn1nc(C(F)F)cc1C(F)F)NNC(=S)Nc1ccc([N+](=O)[O-])cc1,·,·,3.8%,·,17.8µM*,-1.0%
COc1ccc(C(=O)NN/C(=N/S(=O)(=O)c2ccc(C)cc2)c2ccccc2)cc1,·,·,·,·,·,19.3%
CC1=NNC(=O)C1Cc1ccc(F)cc1 (centres undefined),·,·,·,·,·,-10.8%
O=C(O)[C@@H]1CSC2(CCSC2)N1 (some centres undefined),-9.5%,-3.7%,5.0%[38.3 µM],7.4,-11.3%,7.0%[46.1 µM]
COCc1cc(C)nc2sc3c(=O)n(Cc4ccco4)nnc3c12,-13.2%,-1.3%,8.0%[38.3 µM],3.2,?,-2.0%[46.1 µM]
CC1CC(C)CN(C(=O)c2cccc3c2-c2ccccc2C3=O)C1 (centres undefined),·,·,·,·,·,2.1%
COc1cc(CCC(=O)OCC(=O)Nc2cccc(S(=O)(=O)N(C)C)c2)cc(OC)c1OC,-2.0%,2.3%,-8.6%,·,-8.7%,11.8%
CC(C)[C@H](NS(=O)(=O)c1cccc(Cl)c1)C(=O)OCC(=O)N1CCN(c2ccccc2)CC1,-9.2%,-2.7%,6.0%,3.7,2.51µM*,-13.5%
N#C/C(=C(\O)c1ccco1)c1ccccn1,-25.5%,-26.8%,-0.4%[38.3 µM],4.0,25.1µM*,-0.8%[46.1 µM]
CCCCC(=O)NNC(=S)NC(=O)c1ccc([N+](=O)[O-])cc1,·,·,1.3%,·,5.62µM*,18.8%
COc1ccc(Nc2cc(C)nc3nc(C)nn23)c(OC)c1,8.91µM*,0.8%,22.8%,·,0.6%,11.3%
CCC1CCCCN1C(=O)CNCC1CCCO1 (centres undefined),·,·,4.9%,·,?,-27.3%
COC(=O)c1cc(OC)c(OC)cc1NC(=O)Nc1cccc(C(C)=O)c1,·,·,-0.3%,·,-8.1%,8.3%
CCCCOC(=O)C1=C(C)NC2(O)c3ccccc3C(=O)C12O (centres undefined),-9.3%,-0.6%,14.5%[38.3 µM],3.6,8.91µM*,1.0%[46.1 µM]
COc1cc(OC)cc(C(=O)N[C@H](C(=O)OCn2nnc3ccccc3c2=O)C(C)C)c1,·,·,5.3%,·,-6.2%,-29.5%
C/C(=C1/SC(=S)N(CCC(=O)O)C1=O)c1ccc(O)cc1,17.8µM*,-7.9%,24.1%[38.3 µM],-0.2,?,-6.5%[46.1 µM]
CCC(=O)NC(c1cccs1)c1cc(Cl)c2cccnc2c1O (centres undefined),·,·,7.3%,·,6.2%,-6.3%
C=CCn1c(CCn2c3ccccc3c3ccccc32)n[nH]c1=S,?,-7.8%,7.2%,·,?,-57.8%
O=C(CCCc1nc2ccccc2s1)Nc1ccccc1,·,·,3.2%,·,-8.8%,6.1%
